Among the test systems are SR leukemia; RPMI-8226 leukemia; OVCAR-8 ovarian; OVCAR-5 ovarian; OVCAR-4 ovarian; SK-OV-3 ovarian; IGROV1 ovarian; OVCAR-3 ovarian; HS 578T breast; NCI/ADR-RES ovarian; T-47D breast; BT-549 breast; MDA-MB-435 melanoma; SW-620 colon; MCF7 breast; HCT-116 colon; HCC-2998 colon; KM12 colon.
Common to all, as to test: NCI-60 one-dose screen, 48 h (100 = growth as untreated, 0 = no growth, -100 = all killed)
Common to all, as to conditions: 10 µM unless noted

Structures are written as SMILES. Compounds without any hit were thinned out: in the full panel of roughly 83,000, 20% have a hit.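 Single-dose data. Exposure time 48 hours. Values below 10 considered active.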 Values without a mark were called inactive. The source made the active and inactive calls.

As to `CN(C)C(=O)OCc1ccc2c(Cl)cc(Cl)c(O)c2n1`, the growth was 34.3% in the experiment on SR leukemia; 34.7% in the experiment on RPMI-8226 leukemia; 22.6% with OVCAR-8 ovarian; 77.4% in the experiment on OVCAR-5 ovarian; 20.8% in the experiment on OVCAR-4 ovarian; 50.1% in the experiment with SK-OV-3 ovarian. Also, the growth was 40.9% in the experiment on IGROV1 ovarian; 30.6% in the experiment on OVCAR-3 ovarian; 71.8% with HS 578T breast; 14.8% in the experiment with NCI/ADR-RES ovarian; 37.8% in the experiment with T-47D breast; 60.3% in the experiment on BT-549 breast. For the same compound, the growth in the experiment on MDA-MB-435 melanoma was 31.2%; in the experiment on SW-620 colon, 25.7%; with MCF7 breast it was 32.4%; with HCT-116 colon, 31.6%; with HCC-2998 colon, 61.8%; in the experiment with KM12 colon it was 35.4%.

On to `N=C(N)c1ccc(-c2ccc(-c3ccccc3)s2)nc1`, for which the growth in the experiment with SR leukemia was 12.5%; with RPMI-8226 leukemia it was 48%; with OVCAR-8 ovarian, 91.9%; in the experiment on OVCAR-5 ovarian, 92.9%; in the experiment with OVCAR-4 ovarian, 107%; in the experiment on SK-OV-3 ovarian, 88.6%. Besides, the growth is 82.3% in the experiment on IGROV1 ovarian; 95% in the experiment on OVCAR-3 ovarian; 85% in the experiment with HS 578T breast; 96.7% with NCI/ADR-RES ovarian; 79.5% with T-47D breast; 98.7% in the experiment with BT-549 breast. The growth was 85.8% in the experiment on MDA-MB-435 melanoma; 57.4% with SW-620 colon; 41.3% in the experiment on MCF7 breast; 46.9% with HCT-116 colon; 58.9% in the experiment with HCC-2998 colon; 39.4% in the experiment on KM12 colon.

For `O=C1/C(=C/c2ccccc2)COc2ccc(O)cc21`, the growth was 17.6% with SR leukemia; -16.5% (active) in the experiment on RPMI-8226 leukemia; 95.9% in the experiment with OVCAR-8 ovarian; 104% in the experiment with OVCAR-5 ovarian; 99.5% in the experiment on OVCAR-4 ovarian; 124% with SK-OV-3 ovarian. Also, the growth in the experiment with IGROV1 ovarian is 105%; with OVCAR-3 ovarian, 98.7%; in the experiment on HS 578T breast, 107%; in the experiment on NCI/ADR-RES ovarian it was 104%; in the experiment with T-47D breast, 80.7%; in the experiment on BT-549 breast, 81.2%. Further, the growth with MDA-MB-435 melanoma was 68.4%; in the experiment with SW-620 colon it was 53.1%; in the experiment on MCF7 breast, 23.7%; in the experiment on HCT-116 colon, 51.9%; with HCC-2998 colon, 101%; with KM12 colon it was 41.4%.

On to `O=C(NC1CCCCCC1)c1ccc2c(=O)n3c(nc2c1)CCCCC3`, for which the growth in the experiment with SR leukemia was 116%; in the experiment with RPMI-8226 leukemia it was 87%; in the experiment on OVCAR-8 ovarian it was 101%; in the experiment on OVCAR-5 ovarian it was 111%; in the experiment on OVCAR-4 ovarian it was 76.2%; with SK-OV-3 ovarian, 108%. Also, the growth with IGROV1 ovarian is 94.2%; with OVCAR-3 ovarian, 110%; in the experiment with HS 578T breast it was 83%; in the experiment with NCI/ADR-RES ovarian it was 91.3%; in the experiment on T-47D breast, 100%; in the experiment on BT-549 breast, 100%. Moreover, the growth with MDA-MB-435 melanoma is 112%; with SW-620 colon, 101%; in the experiment on MCF7 breast, 100%; with HCT-116 colon, 104%; in the experiment on HCC-2998 colon, 121%; with KM12 colon, 115%.

Regarding `C#Cc1cccc(Nc2ncnc3ccc(-c4cnc(Cl)c(NS(C)(=O)=O)c4)cc23)c1`, the growth with SR leukemia is -9.92% (active); in the experiment with RPMI-8226 leukemia, -31.8% (active); in the experiment on OVCAR-8 ovarian it was 3.78% (active); with OVCAR-5 ovarian, -15.5% (active); in the experiment on OVCAR-4 ovarian, 9.21% (active); in the experiment with SK-OV-3 ovarian, -25% (active). Besides, the growth in the experiment on IGROV1 ovarian was -55.8% (active); in the experiment with OVCAR-3 ovarian it was -72.5% (active); in the experiment with HS 578T breast, -21.4% (active); in the experiment with NCI/ADR-RES ovarian, 7.96% (active); in the experiment on T-47D breast, -46.8% (active); with BT-549 breast, -35.4% (active). Also, the growth was -55.2% (active) with MDA-MB-435 melanoma; 2.56% (active) with SW-620 colon; -55% (active) in the experiment with HCT-116 colon; -62.5% (active) in the experiment with HCC-2998 colon; -54.3% (active) in the experiment on KM12 colon.

For `CCOC(=O)c1c2c(n3ccc(NC(=O)CCN4CCCC4)cc13)C(=O)c1ncccc1C2=O`, the growth in the experiment with SR leukemia is -20.2% (active); in the experiment on RPMI-8226 leukemia it was -31.8% (active); with OVCAR-8 ovarian, -33.3% (active); in the experiment with OVCAR-5 ovarian it was -67.4% (active); in the experiment with OVCAR-4 ovarian it was -68.1% (active); in the experiment with SK-OV-3 ovarian it was 74.4%. For the same compound, the growth in the experiment with IGROV1 ovarian is -71.1% (active); with OVCAR-3 ovarian, -85.9% (active); in the experiment with HS 578T breast, -43.9% (active); with NCI/ADR-RES ovarian it was 27.3%; with T-47D breast it was -43.9% (active); in the experiment with BT-549 breast, -73.8% (active). The growth is -68.5% (active) with MDA-MB-435 melanoma; -82.9% (active) with SW-620 colon; -66.6% (active) in the experiment on MCF7 breast; -82.8% (active) with HCT-116 colon; -83.5% (active) with HCC-2998 colon; -89.4% (active) in the experiment with KM12 colon.

With `CCOC(=O)/C(=C/c1ccc([N+](=O)[O-])cc1)C(=O)c1ccccc1`, the growth was 4.07% (active) in the experiment with SR leukemia; -13% (active) in the experiment with RPMI-8226 leukemia; 41.5% with OVCAR-8 ovarian; 41.7% in the experiment on OVCAR-5 ovarian; 76% in the experiment on OVCAR-4 ovarian; 102% in the experiment with SK-OV-3 ovarian. For the same compound, the growth in the experiment on IGROV1 ovarian is 42.5%; with OVCAR-3 ovarian, 58.4%; with HS 578T breast it was 33.2%; with NCI/ADR-RES ovarian, 25.7%; in the experiment on T-47D breast, 41.9%; in the experiment on BT-549 breast, 6.8% (active). Besides, the growth was 28.1% in the experiment on MDA-MB-435 melanoma; 6.12% (active) with SW-620 colon; 22.7% with MCF7 breast; -8.58% (active) with HCT-116 colon; 47.7% with HCC-2998 colon; 29.5% in the experiment with KM12 colon.

As to `Cc1nc2ccccc2c(/C=C/c2ccc(Cl)cc2)c1C(=O)/C=C/c1ccccc1`, the growth is 11.5% in the experiment on SR leukemia; -11.8% (active) in the experiment with RPMI-8226 leukemia; -2.61% (active) with OVCAR-8 ovarian; -21.8% (active) with OVCAR-5 ovarian; 33.1% in the experiment on OVCAR-4 ovarian; 57.4% in the experiment with SK-OV-3 ovarian. Besides, the growth in the experiment on IGROV1 ovarian was 0.031% (active); with OVCAR-3 ovarian, -35.1% (active); in the experiment on HS 578T breast, 25%; in the experiment with NCI/ADR-RES ovarian, 0.775% (active); with T-47D breast, 9.61% (active); in the experiment on BT-549 breast it was 26.7%. The growth with MDA-MB-435 melanoma is -53.2% (active); in the experiment on SW-620 colon it was 1.45% (active); with MCF7 breast, 11.2%; with HCT-116 colon it was -53.4% (active); with HCC-2998 colon, -12% (active); in the experiment with KM12 colon, 10.7%.

Source of the values: PubChem BioAssay (NCI).
